# Source: PubChem BioAssay
# Most compounds without a hit are left out; they make up all but 9.5% or so of the library.
# Pf growth 96h = P. falciparum growth inhibition at 96 hours; P. falciparum luciferase reporter growth, 96 h; Potency, µM (titrated, usually from 28.7 µM), inactives show at the top dose activity change, negative = inhibition, hits mostly inhibitors; 320,000 tested, 6.9% active; active = well fitted inhibition curve with a large enough effect; inconclusive = small, poorly fitted or top-dose-only effect, or another doubt; inactive = no such curve, though single readings can be large or run the other way; also: % is scaled to controls: 0 for no effect and ±100 for the full control effect
#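 P. falciparum expressing integrated firefly luciferase grown in erythrocytes (2% hematocrit, 0.05% parasitemia final) with compounds for 96 hours at 37 C, 5% CO2. Growth inhibition read as loss of luminescence after adding luciferase detection reagent.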
# NS1 inh = inhibitors of influenza NS1 protein function. Potency, µM (doses to about 46.1 µM), inactives show at the top dose activity, positive = more growth. 270,000 tested, 0.4% active. AID 2326; also: actives are rising curves; nearly all actives have a fitted effect of over 50% in size
#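 Compounds were scored for reversing the slow growth caused by influenza A NS1 in S. cerevisiae, measured by optical density at 600 nm. Assay medium contained 2% galactose at pH 6.0; NS1-free yeast of the same strain were the positive control.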
# Pf growth 48h = P. falciparum growth inhibition at 48 hours (one generation); P. falciparum luciferase growth in erythrocytes, 48 h; Potency, µM (highest dose often 28.7 µM), for inactives: top-dose activity change, negative = inhibition, most hits filed as inhibitors; 310,000 tested, 5.9% active; AID 504832; active = well fitted inhibition curve with a large enough effect; inconclusive = small, poorly fitted or top-dose-only effect, or another doubt; inactive = no such curve, though single readings can be large or run the other way; also: % is scaled to controls: 0 for no effect and ±100 for the full control effect
#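 In quantitative HTS format, infected erythrocytes bearing luciferase-reporter parasites were treated for a single generation at 37 C. Luminescence after adding detection reagent served as the growth measure.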
# RE007 growth inh = less growth of the S. pombe RE007 Vpr strain; S. pombe RE007 Vpr strain, BacTiter-Glo ATP luminescence, 24 h; 360,000 tested, 0.21% active; Potency, µM (top dose mostly 92.2 µM), inactives show at the highest dose activity change, negative = less growth, actives largely listed as inhibitors; AID 651644; active = well fitted falling curve with a large enough effect; inconclusive = small, poorly fitted or top-dose-only effect; inactive = no such curve, though single readings can be large or run the other way; also: % is scaled to controls: 0 for no effect and ±100 for the full control effect; nearly all actives have a fitted effect of over 50% in size
#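 Fission yeast RE007 carrying one integrated HIV-1 vpr copy, seeded at OD 0.01 in PMG+AL medium with 23 nL pinned compound. Grown 24 h at 30 degrees; viability read by BacTiter-Glo luminescence after 5 min.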
# SARS PLpro yeast = inhibitors of SARS-CoV papain-like protease in yeast; S. cerevisiae expressing SARS-CoV PLpro, growth rescue; Potency, µM (titrated, usually from 32.9 µM), for inactives: at the highest dose activity, positive = growth rescue, hits mostly activators; 330,000 tested, 0.19% active; AID 485353; also: 0% is about no effect; nearly all actives have a fitted effect of over 55% in size
# * marks the source's active call; other numbers are inactive results; ? = inconclusive; / = no result given; [ ] = remark or other dose. Unless noted, calls follow the shape of the full dose curve. Potency is read from the fitted curve at half-maximal effect.
SMILES,Pf growth 96h,NS1 inh,Pf growth 48h,RE007 growth inh,SARS PLpro yeast
COC(=O)c1ccc(N2C(=O)CC(N(C)Cc3ccccc3)C2=O)cc1 (configuration not stated),0.29µM*,-135%,14%,6.3µM*,-13%
O=C1Nc2ccccc2/C1=N\c1sc2c(c1C(=O)Nc1ccccc1)CCCC2,2.3µM*,4%,7.4µM*,16%[3.69 µM],-51%
CCOC(=O)c1c(C)[nH]c(C(=O)COC(=O)c2ccc([N+](=O)[O-])o2)c1C,/,/,/,-8%,-11%
C=CCOc1ccc(C2NC(=O)c3ccccc3O2)cc1OC (configuration not stated),/,/,/,-20%,/
CCOC(=O)N1CCN(C2CCCN(C(=O)c3cccc(N(C)C)c3)C2)CC1 (configuration not stated),?,10%,1%,-2%,-1%
CCO[C@@H]1OC(C(=O)NCc2ccccc2)=C[C@H](c2csc3ccccc23)[C@H]1CCCO,10µM*,4%,?,1%,0%
CCc1ccc(C(C(=O)NCc2ccc(OC)cc2)N(CCOC)C(=O)Cc2cccs2)cc1 (configuration not stated),1.5µM*,-43%,4.1µM*,10%,-16%
CC(C)C[C@H](NC(=O)c1nc[nH]c1C(=O)N(C)Cc1ccccc1)C(=O)OC(C)(C)C,7.4µM*,-1%,?,-9%,-3%
O=C(c1ccccc1Oc1ccccc1)N1CCN(c2ccccc2)CC1,15µM*,-58%,?,-5%,-13%
Cc1ccc(-c2cc(C(=O)Nc3cc(C)ccc3C)[nH]n2)c(O)c1,?,18%,?,28%,30%
COc1cccc(CSc2nc3ccncc3[nH]2)c1,-6%,21%,58%,?,-1%
COc1ccc(N=Nc2nc3cc(Br)c(Br)cc3n2C)c(OC)c1,?,?,10µM*,15%,/
CCCCCCC(=O)N(O)C1CC(=O)N(c2ccc(Cl)cc2)C1=O (configuration not stated),10µM*,-67%,4.1µM*,4µM*,-7%
O=C(c1ccc2nccnc2c1)N1CCN(c2ccccc2)CC1,-4%,6%,18%,-4%,4%
CN1CCc2nc(N)nc(-c3nc(N)nc4c3CN(C)CC4)c2C1,/,0%,/,/,/
Cc1cccc(-n2c(C)nc3c(cnn3-c3ccc(F)cc3)c2=O)c1,9.3µM*,-55%,?,25%,-6%
CC(C)(C#CCN1CCCCC1)OCCOC(c1ccccc1)c1ccccc1,0%,-2%,0%,-12%,22%
CC1CCN(c2nc3ccc(C(=O)NCCCN4CCCCC4C)cc3s2)CC1 (configuration not stated),3%,-7%,-10%,-9%,0%
O=C(CCCN1CCN2CCCC2C1)c1ccc(F)cc1 (configuration not stated),-1%,/,-8%,/,/
CC(C)(C)Sc1ccccc1S(=O)(=O)C(C)(C)C,11%,3%,25%,-10%,0%
CC(=O)Nc1cccc(C(=O)Nc2cccc3ncccc23)c1,70%,12%,35%,17%,-3%
COc1ccc(N(CC(=O)O)S(=O)(=O)c2ccc(C)cc2)cc1Cl,29%,-1%,13%,5%,1%
CCOC(=O)c1ccc(NC(=O)c2nc[nH]c2C(=O)NC2CCN(C(=O)OC(C)(C)C)CC2)cc1,?,-5%,10µM*,0%,9%
Cc1ccc(-c2nc(CS(=O)(=O)CC(=O)N3CCc4ccccc4C3)c(C)o2)cc1,13µM*,-82%,-18%,9%,-9%
Cn1c(OCC2CCCO2)nc2cc(-c3ccccc3)sc2c1=O (configuration not stated),/,/,/,-23%,/
SMILES,Pf growth 96h,NS1 inh,Pf growth 48h,RE007 growth inh,SARS PLpro yeast
COc1ccc(NC(=O)NNS(=O)(=O)c2ccc(OC)c(OC)c2)c(OC)c1,-26%,11%,34%,8%,-2%
O[C@H]1C[C@H](c2ccccc2)N(CC2CCCCC2)C[C@@H]1n1cc(C2CC2)nn1,/,/,/,-4%,/
O=C(c1ccc2ccccc2c1)C1CCCN(S(=O)(=O)c2cccnc2)C1 (configuration not stated),25%,1%,?,-3%,-2%
Cc1c(C(=O)NCc2ccccc2)oc2ccc(S(=O)(=O)N3CCCC3)cc12,?,-10%,/,-10%,4%
COc1ccccc1NS(=O)(=O)c1cccc(C(=O)N/N=C/c2c(CO)cnc(C)c2O)c1,?,/,12µM*,18%,-3%
CC(C)(C)C1CCC(C(=O)Nc2ccc(N3CCOCC3)cc2N2CCOCC2)CC1 (configuration not stated),?,/,10µM*,4%,-2%
CC(=O)Nc1ccc(NC(=O)C(C)OC(=O)c2ccc3ccccc3n2)cc1 (configuration not stated),0%,/,-14%,-9%,-6%
C=C1C(O)[C@@H]2O[C@]3(CC[C@H](/C=C/C(C)[C@@H]4CC(C)=CC5(O[C@H](C[C@@](C)(O)CO)CCC5O)O4)O3)CC[C@H]2O[C@@H]1C(O)CC(C)[C@H]1OC2(CCCCO2)CCC1C (some centres not stated),/,/,/,-7%,-2%
Cc1cc2cc(C(c3nnnn3Cc3ccccc3)N3CCc4ccccc43)c(=O)[nH]c2cc1C (configuration not stated),5.2µM*,21%,/,-3%,-2%
CC(=O)N=c1sc2cc(C)ccc2n1C,9.3µM*,-11%,82%,-17%,-2%
O=C1NC[C@@H](CCCCN2C[C@H](Cc3ccccc3)N(CCc3ccc(O)cc3)C(=O)C2=O)N(Cc2ccccc2)C1=O,/,/,/,-4%,/
CCOc1cccc(C(=O)Nc2cccc(C(C)=O)c2)c1,3.3µM*,-6%,120%,-10%,-3%
NC(=O)[C@H]1CC2(CC(c3cccc(NC(=O)COc4ccc(Cl)cc4)c3)=NO2)CN1C(=O)c1ccc(Cl)cc1 (some centres not stated),?,-33%,13µM*,-6%,3%
Cc1noc(C)c1S(=O)(=O)N(C)C[C@H]1Oc2c(NS(=O)(=O)c3cn(C)cn3)cccc2C(=O)N([C@H](C)CO)C[C@@H]1C,/,/,/,14%,1%
CC(C)CSc1nnc2c3ccccc3n(C)c2n1,6.6µM*,-120%,122%,-13%,-6%
CCCCn1c(N)c(N(CCOC)C(=O)C2CCN(S(=O)(=O)c3ccc(Cl)cc3)CC2)c(=O)[nH]c1=O,?,-13%,75%,1%,6%
CCOC(=O)c1ccc(N2C(=O)CC(N3CCC(Nc4ccc(F)cc4)CC3)C2=O)cc1 (configuration not stated),12%,-69%,/,7.9µM*,-27%
CCOC(=O)c1ccc2ncc(C(=O)OCC)c(NCCCN3CCOCC3)c2c1,?,-15%,?,-21%,1%
Cc1c(C(=O)NCc2cccnc2)oc2ccc(S(=O)(=O)N3CCCCCC3)cc12,7%,-33%,9.3µM*,7%,-2%
COc1ccc(-c2csc3nc[nH]c(=O)c23)cc1,45%,/,56%,15%,-2%
CC(=O)Nc1cccc(-c2ccnc3c2CC(C(=O)NCc2ccc(N(C)C)cc2)O3)c1 (configuration not stated),/,/,/,4%,/
COc1cc(OC)c2c(-c3ccccc3)cc(=O)oc2c1C(CC(=O)N1CCCC1)c1ccc2c(c1)OCO2 (configuration not stated),?,-14%,9.3µM*,-19%,-4%
COc1ccc(S(=O)(=O)NN(C)C)cc1N(C)S(=O)(=O)c1ccc(Cl)cc1,0%,6%,12%,15%,-3%
O=C(NCc1ccco1)c1ccc(COc2cccc3ccccc23)cc1,7.4µM*,5%,7.4µM*,/,-6%
